Screens deposited in PubChem BioAssay by National Center for Advancing Translational Sciences (NCATS).
Compounds with a hit are over-represented: about 12% of the library has one in this group of screens.
AMA1 RON2 block = qHTS for Inhibitors of AMA1-RON; Towards Development of Antimalarial Drug Lead: Primary Screen. AlphaScreen AMA1-biotinylated RON2 peptide binding. Plasmodium falciparum AMA1 (3D7) - RON2 peptide interaction. AID 720542, 2013. Potency, µM (series often up to 58.2 µM), most hits filed as inhibitors. 360,000 compounds, 0.2% hits; note: nearly all actives have a fitted effect of over 45% in size
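AMA1 (3D7) with his tag at 25 nM final met compounds first, then biotinylated RON2 peptide at 25 nM; detection used donor plus acceptor beads, 10 µg/mL apiece, read by AlphaScreen after 30 min at room temperature.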
Pf growth 96h = Primary qHTS for delayed death inhibitors of the malarial parasite plastid, 96 hour incubation; P. falciparum luciferase reporter growth, 96 h; Potency, µM (titrated, usually from 28.7 µM), most hits filed as inhibitors; 320,000 compounds, 6.9% hits
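P. falciparum expressing integrated firefly luciferase grown in erythrocytes (2% hematocrit, 0.05% parasitemia final) with compounds for 96 hours at 37 C, 5% CO2. Growth inhibition read as loss of luminescence after adding luciferase detection reagent.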
HCV inh = qHTS Assay for Inhibitors of Hepatitis C Virus (HCV) | Huh7.5.1 HCVcc-Cre infection, luciferase reporter, 44 h | Potency, µM (top dose mostly 41.8 µM), hits mostly inhibitors | 340,000 compounds, 3.4% hits | AID 651820, 2012
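Infectious HCV cell culture screen: compound-treated cells (1,000/well, pre-plated 4 h) are infected with HCVcc-Cre at roughly 0.5 moi and grown 44 h. Infection is quantified by luciferase signal after 15 min substrate incubation at room temperature.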
SARS PLpro yeast = qHTS of Yeast-based Assay for SARS-CoV PLP; 330,000 compounds, 0.19% hits; Potency, µM (doses to about 32.9 µM), usual class: activators; S. cerevisiae expressing SARS-CoV PLpro, growth rescue; calls by dose curve; note: nearly all actives have a fitted effect of over 55% in size
Pf growth 48h = Primary qHTS for delayed death inhibitors of the malarial parasite plastid, 48 hour incubation; P. falciparum luciferase growth in erythrocytes, 48 h; Potency, µM (top dose mostly 28.7 µM), hits mostly inhibitors; 310,000 compounds, 5.9% hits
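Firefly luciferase activity from engineered P. falciparum reports growth; inhibitors lower the luminescent signal. Cultures contained 2% hematocrit erythrocytes at 0.1% final parasitemia.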
NS1 function inh = qHTS Assay for Inhibitors of Influenza NS1 Protein Function | Potency, µM (series often up to 46.1 µM) | 270,000 compounds, 0.4% hits | AID 2326, 2010; calls by dose curve; note: actives are rising curves; nearly all actives have a fitted effect of over 50% in size
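In this qHTS, NS1 from influenza A is expressed in budding yeast, where it slows growth. Cells are switched from glucose to 2% galactose medium (pH 6.0, -URA), treated with compound, and growth recovery is read at OD600.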
A number is an active result; [ ] = remark or other dose. Unless noted, calls come from the whole dose curve; as a rule, active = well fitted curve in the direction sought with a large enough effect; inconclusive = small, poorly fitted or top-dose-only effect, or another doubt; inactive = no such curve, though single readings can be large; an effect the other way counts as inactive or inconclusive.

Screening Nn1cnc2scc(-c3cccs3)c2c1=O returned AMA1 RON2 block inactive, Pf growth 96h inactive, HCV inh inactive, SARS PLpro yeast inactive and Pf growth 48h inactive.
Screening CCc1ccc(CNC(=O)C2CCC(=O)N2C2CCCCC2)cc1 (configuration not stated) returned AMA1 RON2 block inactive, Pf growth 96h inactive, HCV inh inactive, SARS PLpro yeast inactive and NS1 function inh inactive.
Screening Cc1ccc(S(=O)(=O)/N=C(/Nc2cccc(O)c2)c2ccccc2)cc1 returned AMA1 RON2 block inactive, Pf growth 96h inactive, HCV inh 11.2µM, SARS PLpro yeast inactive, Pf growth 48h inactive and NS1 function inh inactive.
Screening Cc1cc(OC(C)C(=O)N2CCN(c3ccc(F)cc3)CC2)c2c(C)cc(=O)oc2c1 (configuration not stated) returned AMA1 RON2 block inactive, Pf growth 96h inactive, HCV inh inactive, SARS PLpro yeast inactive, Pf growth 48h inconclusive and NS1 function inh inactive.
`CC(=O)Nc1cccc(C(=O)OC(C(=O)c2ccc(C)c(C)c2)c2ccccc2)c1` (configuration not stated) gave AMA1 RON2 block inactive, Pf growth 96h 10µM, HCV inh inconclusive, SARS PLpro yeast inactive, Pf growth 48h inconclusive and NS1 function inh inactive.
`CCOc1c(C(=O)CC)cc2c(C)cc(=O)oc2c1C` gave AMA1 RON2 block inactive, Pf growth 96h inconclusive, HCV inh inconclusive, SARS PLpro yeast inactive, Pf growth 48h 12µM and NS1 function inh inactive.
For CCOc1cc(CNCCO)cc(Br)c1OCc1ccc(Cl)cc1 the results were AMA1 RON2 block inactive, Pf growth 96h 12µM, HCV inh 13µM, SARS PLpro yeast inactive, Pf growth 48h inconclusive and NS1 function inh inactive.
CC(=O)c1ccc(N2CCCC2)c(F)c1 was read as HCV inh inactive, SARS PLpro yeast inactive, Pf growth 48h inactive and NS1 function inh inactive.
Screening CCOC(=O)c1cnc(-n2nc(C)cc2C)nc1Nc1ccccc1OC returned Pf growth 96h inconclusive, SARS PLpro yeast inactive, Pf growth 48h inconclusive and NS1 function inh inactive.
`CC(c1ccccc1)n1cncc1C(=O)O` (configuration not stated) gave AMA1 RON2 block inactive, Pf growth 96h 1.5µM, HCV inh inactive, SARS PLpro yeast inactive, Pf growth 48h inactive and NS1 function inh inactive.
CC1(C)Cc2nc(NC3CCCCC3)c(C#N)cc2CO1 was read as AMA1 RON2 block inactive, Pf growth 96h inactive, HCV inh inactive, SARS PLpro yeast inactive, Pf growth 48h 9.3µM and NS1 function inh inactive.
CC1Cc2ccccc2N1C(=O)CSc1nnc(N)s1 (configuration not stated) was read as AMA1 RON2 block inactive, Pf growth 96h inactive, HCV inh inactive, SARS PLpro yeast inactive, Pf growth 48h inactive and NS1 function inh inactive.
Screening O=C(Nc1ccccc1C(=O)NCc1ccco1)Nc1cccc2ccccc12 returned AMA1 RON2 block inactive, Pf growth 96h inactive, HCV inh 11.2µM, SARS PLpro yeast inactive and Pf growth 48h inconclusive.
Screening CCn1cc([N+](=O)[O-])c(C(=O)N2N=C(c3ccc(O)c(OC)c3)CC2c2ccccc2O)n1 (configuration not stated) returned AMA1 RON2 block inactive[2.32 µM], Pf growth 96h 15µM, HCV inh inconclusive, SARS PLpro yeast inactive, Pf growth 48h inconclusive and NS1 function inh inconclusive.
N=c1ccn(Cc2ccc(F)cc2)cc1 was read as AMA1 RON2 block inactive, Pf growth 96h inconclusive, HCV inh 4µM, SARS PLpro yeast inactive, Pf growth 48h inconclusive and NS1 function inh inactive.
`Cc1cc(Nc2ccc(C)c(C)c2)n2nc(C)nc2n1` gave AMA1 RON2 block inactive, Pf growth 96h inconclusive, HCV inh inactive, SARS PLpro yeast inactive, Pf growth 48h 0.74µM and NS1 function inh inconclusive.
`Cc1ccc(-n2nnnc2Sc2nc([N+](=O)[O-])nn2C)c(C)c1` gave AMA1 RON2 block inactive and HCV inh inactive.
For CC1CCCC(NC(=O)COC(=O)[C@@H](NC(=O)c2ccc(F)cc2)C(C)C)C1C (some centres not stated) the results were AMA1 RON2 block inactive, HCV inh inactive and SARS PLpro yeast inactive.
S=c1[nH]nc(CCCc2n[nH]c(=S)o2)o1 was read as AMA1 RON2 block inactive, Pf growth 96h inactive, HCV inh inactive, SARS PLpro yeast inactive, Pf growth 48h inactive and NS1 function inh inactive.
Screening O=C(CNC1CCCCC1)Nc1cc(S(=O)(=O)N2CCOCC2)ccc1Cl returned AMA1 RON2 block inactive, Pf growth 96h inactive, HCV inh inactive, SARS PLpro yeast inactive and Pf growth 48h inactive.
Screening CCCn1c(SCC(=O)Nc2ccc3c(c2)OCO3)nc2c1c(=O)n(C)c(=O)n2C returned AMA1 RON2 block inactive, Pf growth 96h 10µM, HCV inh inconclusive, SARS PLpro yeast inactive, Pf growth 48h inactive and NS1 function inh inactive.
`CC(C)CNC(=O)c1cc(=O)[nH]c2ccc(S(=O)(=O)Nc3ccc(F)cc3)cc12` gave AMA1 RON2 block inactive, Pf growth 96h inactive, HCV inh inconclusive, SARS PLpro yeast inactive, Pf growth 48h inactive and NS1 function inh inactive.
O=C(C1CCCN1S(=O)(=O)c1ccc(Cl)cc1)N1CCN(c2ccccc2)CC1 (configuration not stated) was read as AMA1 RON2 block inactive, HCV inh inactive and SARS PLpro yeast inactive.
For Cc1ccc(-c2nc3cc(C)c(Br)c(C)n3c2CC(C)(C)C)cc1 the results were AMA1 RON2 block inactive.
Screening CCCCNC(=O)N1CCCN(c2ccc(C#N)cn2)CC1 returned AMA1 RON2 block inactive, Pf growth 96h inconclusive, HCV inh inactive, SARS PLpro yeast inactive, Pf growth 48h inactive and NS1 function inh inactive.
COc1ccc(CN(C#N)c2nc(C)cc(C)n2)cc1 was read as AMA1 RON2 block inactive, Pf growth 96h 7.38µM, HCV inh inactive, SARS PLpro yeast inactive, Pf growth 48h inconclusive and NS1 function inh inactive.
For O=C(NC1CCN(Cc2ccccc2)CC1)c1ccccc1OCc1ccccc1 the results were AMA1 RON2 block inactive, Pf growth 96h 9.3µM, HCV inh 25µM, SARS PLpro yeast inactive, Pf growth 48h inconclusive and NS1 function inh inactive.
O=[N+]([O-])c1ccc(C23CC4CC(CC(O)(C4)C2)C3)cc1 was read as Pf growth 96h inactive, SARS PLpro yeast inconclusive, Pf growth 48h inactive and NS1 function inh inactive.
